Screening results as filed in PubChem.
HCV inh = qHTS Assay for Inhibitors of Hepatitis C Virus (HCV) | actives 3.4% (n = 340,000) | Potency, µM (titrated, usually from 41.8 µM), inactives show top-dose activity change, negative = inhibition, hits mostly inhibitors | Huh7.5.1 HCVcc-Cre infection, luciferase reporter, 44 h | AID 651820, 2012; also: potency is read from the fitted curve at half-maximal effect
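Whole-lifecycle infectious HCVcc-Cre system; cells 1,000/well, compound then virus (~0.5 moi) added 4 h after plating, 44 h culture. Luciferase read 15 sec following 15 min substrate incubation, room temp.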
MARV entry inh = qHTS for inhibitors of binding or entry into cells for Marburg Virus. Marburg virus pseudotyped entry inhibition, cell reporter. AID 540276, 2011. actives 1.8% (n = 300,000). Potency, µM (titrated, usually from 37.8 µM), for the others: at the top dose activity change, negative = inhibition, usual class: inhibitors; calls by dose curve; tested in HEK293 cells; also: potency is read from the fitted curve at half-maximal effect
Giardia FBPA inh = qHTS Assay for Inhibitors of Fructose-1,6-bisphosphate Aldolase from Giardia Lamblia. A8B2U2. purified Giardia FBPA. Potency, µM (highest dose often 59.6 µM), without a hit: at the top dose activity, negative = inhibition, actives largely listed as inhibitors. actives 0.71% (n = 290,000); also: potency is read from the fitted curve at half-maximal effect; nearly all actives have a fitted effect of over 55% in size
Target sequence (A8B2U2 whole entry, looked up): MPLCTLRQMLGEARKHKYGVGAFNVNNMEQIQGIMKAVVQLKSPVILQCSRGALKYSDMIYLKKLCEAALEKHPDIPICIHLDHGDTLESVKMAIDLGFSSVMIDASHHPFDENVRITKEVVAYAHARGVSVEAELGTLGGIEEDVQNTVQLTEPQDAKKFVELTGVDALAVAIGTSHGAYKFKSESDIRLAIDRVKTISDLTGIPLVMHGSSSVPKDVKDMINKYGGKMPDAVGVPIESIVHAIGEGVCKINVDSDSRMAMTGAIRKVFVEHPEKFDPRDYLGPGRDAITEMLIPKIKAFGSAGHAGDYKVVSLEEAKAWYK
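40 nM FBPA preincubated 10 min at RT with compound (up to 57.5 uM final), then substrate plus GAPDH/TPI/NAD/arsenate coupling and diaphorase/resazurin added. Fluorescence read after 20 min at RT, 525/598 nm.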
FMDV inh = High Throughput Screening for Foot and Mouth Disease Virus Antivirals; AID 1159524, 2015; actives 1.2% (n = 410,000); Potency, µM (titrated, usually from 57.9 µM), without a hit: at the highest dose activity change, negative = inhibition, usual class: inhibitors; FMDV antiviral cell-based qHTS; calls by dose curve; tested in HEK293T cells; also: read-out not given here; potency is read from the fitted curve at half-maximal effect; nearly all actives have a fitted effect of over 45% in size
LASV entry inh = qHTS for Inhibitors of binding or entry into cells for Lassa Virus. Lassa virus pseudotype entry inhibition, cell reporter. Potency, µM (titrated, usually from 37.9 µM), inactives show top-dose activity change, negative = inhibition, actives largely listed as inhibitors. actives 1.2% (n = 300,000). AID 540256, 2011; calls by dose curve; tested in HEK293 cells; also: potency is read from the fitted curve at half-maximal effect; nearly all actives have a fitted effect of over 50% in size
HCMV inh = qHTS Assay for inhibitors of the human cytomegalovirus (HCMV). activity change, negative = inhibition, % at 57.5 µM. AID 1259415, 2018. actives 4.5% (n = 410,000). HFF cells, HCMV-luciferase reporter, 72 h; stronger effect = lower value; in the data active = activity change below about -60%; inconclusive = no clear call, values can overlap the other calls; inactive = above about -39%
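Inhibition of viral replication was scored as loss of reporter luminescence in HFFs infected with HCMV-luciferase (MOI 1 PFU/cell) for 72 h; compounds tested at 2 doses, normalized to buffer and Salinomycin controls.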
* = called active by the depositor; ? = inconclusive; . = no result given; + = active, no number; [ ] = dose if it differs, or a comment. Only some compounds are listed: those with a hit (about 8.3% of all), similar ones and a draw of the others. Unless noted, calls follow the shape of the dose curve; as a rule, active = well fitted curve in the direction sought with a large enough effect; inconclusive = small, poorly fitted or top-dose-only effect, or another doubt; inactive = no such curve, though single readings can be large; an effect the other way counts as inactive or inconclusive. % is scaled to controls: 0 for no effect and ±100 for the full control effect.

SMILES | HCV inh | MARV entry inh | Giardia FBPA inh | FMDV inh | LASV entry inh | HCMV inh
CC1CC1C(=O)Nc1nc(-c2ccc(Cl)s2)cs1 (centres undefined) | ? | -44%[46.1 µM] | -4% | -15% | . | -9
CCOc1cc(-c2ccccc2)nc(N)n1 | -6% | ? | 6% | 44% | 17% | 7
CCc1cc2c(NC(Cc3ccccc3)C(=O)O)nc(C)nc2s1 (centres undefined) | 10% | . | 11% | -1% | . | -22
Cc1ccc(-c2cc(C(=O)NCCCN3CCOCC3)c3ccc(Cl)c(C)c3n2)cc1 | ? | . | . | -27% | . | -4
Cc1ccc(C(=O)Nc2nnc(SCC(=O)N3CCCc4ccccc43)s2)cc1 | 15% | ? | 15% | ? | 3.5µM* | -20
Fc1cccc(F)c1-n1c(CN2CCCCC2)csc1=S | ? | 6.3µM* | -1% | -25% | -13%[46.1 µM] | -68*
Cc1ccccc1Nc1nc(N)nc(-c2oc3ccccc3c2C)n1 | -56% | ? | 2% | 45% | -4% | -9
COc1ccc(N(C(=O)c2snc(C(N)=O)c2N)C(C(=O)NCc2ccccc2)c2ccc(O)cc2)cc1OC (centres undefined) | -30% | 7%[46.1 µM] | 2% | -10% | . | -24
CN(CCc1ccccc1)C(c1cc2ccccc2o1)c1nnnn1C(C)(C)C (centres undefined) | . | . | . | -26% | . | -9
COc1ccc2c(c1)O[C@@H](c1cccc(C(F)(F)F)c1)[C@H](OC(=O)NS(=O)(=O)c1ccc(C)cc1)C2=O | . | . | 0% | . | . | .
c1ccc2c(-c3ccc4nncn4c3)cncc2c1 | . | . | . | -17% | . | -70*
Nc1nc(Sc2ccc([N+](=O)[O-])c3nonc23)c2[nH]cnc2n1 | 2.8µM* | ? | . | ? | ? | -85*
CCCCOc1ccc(Cc2c(Cl)nc(SC)nc2N2CCOCC2)cc1 | -26% | ? | 1% | ? | -2% | -39
Cc1cccc(N(CC(O)Cn2c3ccccc3c3ccccc32)S(=O)(=O)c2ccc(F)cc2)c1 (centres undefined) | . | ? | . | ? | ? | -107*
Cc1ccc(S(=O)(=O)Nc2cc(C(=O)NCCN(C)C)ccc2N2CCCC2)cc1 | 10% | . | 5% | 23% | . | -22
c1ccc(Nc2nc(-c3ccccc3)ns2)cc1 | ? | 10µM* | 7% | 3% | ? | 141
Cc1ccnc(Sc2ccc([N+](=O)[O-])cc2[N+](=O)[O-])n1 | ? | 13µM* | -6% | ? | ? | -22
Cn1c(-c2ccc(F)cc2)cnc1NCc1ccccc1 | -2% | 23µM* | -15% | 6% | 9% | -1
CC(C)=CCC/C(C)=C/CNC(=O)CC1C[C@H](C(=O)N2CCOCC2)[C@@]2(C)c3[nH]c4ccccc4c3CCN2C1=O (some centres undefined) | ? | . | . | ? | . | 1
Cc1nn(-c2ccccc2)c(C)c1/C=N/n1c(-c2ccc(Cl)cc2)n[nH]c1=S | -22% | -21% | 8% | ? | ? | ?
O=C1NC(=Nc2cccc([N+](=O)[O-])c2)SC1(CO)CO | 16% | 3%[46.1 µM] | -7% | -21% | 7%[46.1 µM] | -65*
CC(C)(C)NC(=O)CSc1nc2ccc(Nc3nc(N4CCOCC4)nc(N4CCOCC4)n3)cc2s1 | -24% | . | -8% | ? | . | -66*
CCOc1ccc(NC(=O)CN(c2ccc(Cl)cc2C)S(=O)(=O)c2ccccc2)cc1 | . | ? | . | -1% | ? | -69*
CC(=O)c1ccc(NC(=O)c2cn(-c3ccccc3)nc2-c2ccc(Br)cc2)cc1 | . | . | . | ? | 6%[46.1 µM] | -1
CCOC(=O)c1cnc(SC)nc1N | 7% | 29% | -1% | 13% | 11% | 49
SMILES | HCV inh | MARV entry inh | Giardia FBPA inh | FMDV inh | LASV entry inh | HCMV inh
COc1cc(N)c2ncccc2c1OC | 1% | -2%[46.1 µM] | . | -13% | 28%[46.1 µM] | -8
CCOC(=O)c1c(C)[nH]c(CCC(=O)Nc2ccc(C)c(F)c2)c1C | . | . | . | 0% | -11%[46.1 µM] | -26
COc1ccccc1N1CCN(C(=O)c2ccc3c(c2)N(Cc2cc(C)ccc2C)C(=O)c2ccccc2S3(=O)=O)CC1 | . | ? | . | -4% | ? | -67*
CCCCC/C=C\C\C=C/C=C/C=C/[C@@H](SC[C@H](NC(=O)CC[C@H](N)C(=O)O)C(=O)NCC(=O)O)[C@@H](O)CCCC(=O)O | . | . | . | -7%[0.463 µM] | . | .
COc1cccc(CNC(=O)[C@@H]2[C@@H](CO)[C@@H]3Cn4c(ccc(-c5cncnc5)c4=O)[C@H]2N3C(C)=O)c1 | . | . | . | . | . | -101*
COc1ccccc1-n1cnnc1SCC(=O)NC1CCCCC1 | -9% | . | . | -9% | . | -83*
CCOC(=O)N[C@](Nc1sc2c(c1C(N)=O)CCCC2)(C(=O)OCC)C(F)(F)F | . | -5% | . | . | . | .
Cc1ccc(Cl)cc1N1CCN(C(=O)c2ccc(NC(=O)c3nsc4ccccc34)cc2)CC1 | . | . | . | 11% | 2%[46.1 µM] | -21
COC(=O)c1ccccc1NC(=O)C(C)n1nc(C)c2c(C)n(-c3ccccc3)nc2c1=O (centres undefined) | -16% | . | . | 0% | . | ?
CCOc1ccc2c(c1)c(=O)c(C(=O)c1ccccc1)cn2Cc1ccccc1F | . | -3%[46.1 µM] | . | -25% | 3%[46.1 µM] | -8
Cc1ccc(C)c(NC(=O)c2ccc3c(c2)N(Cc2ccc(F)cc2)C(=O)CS3=O)c1 (centres undefined) | ? | 2.6µM* | -6% | -19% | ? | ?
CCOC(=O)N1CCN(Cc2nc3cc(NC(=O)CC(C)C)ccc3n2C(C)C)CC1 | . | ? | . | -17% | -25%[46.1 µM] | -95*
CN(C)CCN(CC1CCCN(Cc2ccccc2F)C1)C(=O)c1ccc(Cl)cc1 (centres undefined) | ? | 8.9µM* | 2% | 16% | ? | -4
Cc1nc(NC(=O)C2CC2)sc1C(=O)Nc1ccccc1Cl | ? | . | -6% | 84% | . | -104*
CC(=O)c1c(C)[nH]c(C(=O)NCc2ccccc2Cl)c1C | 13µM* | -7% | 1% | 16% | 5% | -9
COc1ccc(C2c3ccc4ccccc4c3Oc3ncn(CCO)c(=N)c32)cc1 (centres undefined) | ? | ? | 7% | 1% | 8.9µM* | .
CC12CCC(=O)N1C(C(=O)Nc1nc(-c3ccc(F)cc3)cs1)CS2 (centres undefined) | -56% | 1%[46.1 µM] | . | 0% | -13% | -25
C[C@@H]1C(=O)O[C@H]2[C@H](O)[C@@]34[C@H]5CC(C(C)(C)C)[C@]36[C@H](OC(=O)[C@H]6O)O[C@]4(C(=O)O5)[C@@]12O (some centres undefined) | . | . | 4% | . | . | .
CN1C[C@@H]2C[C@@H](C3=Cc4cc(Cl)ccc4OC3)N3CCC[C@@]23C1=O | ? | -3%[46.1 µM] | -2% | -11% | 8% | -35
O=C(NCCN1CCOCC1)c1ccc2c(c1)N(Cc1ccccc1)C(=O)c1ccccc1S2 | 2% | . | 8% | -2% | . | +
